# Laboratory results published in PubChem BioAssay (NCATS).
# “And” between values parts separate entries of the source, which are not always exact repeats. Equal values may be shown once. Inconclusive results are not listed. A call without a number means that no potency is given here. A number with no mark means an inactive call. The source made the active and inactive calls. Calls come from the whole dose curve; as a rule, active = well fitted curve in the direction sought with a large enough effect; inconclusive = small, poorly fitted or top-dose-only effect, or another doubt; inactive = no such curve, though single readings can be large; an effect the other way counts as inactive or inconclusive.
# Experiments:
# [1] = P-glycoprotein substrates identified in KB-3-1 adenocarcinoma cell line, qHTS therapeutic library screen (AID 1346986); conditions: KB-3-1 parental cells viability, CellTiter-Glo, 72 h; series mostly up to 44.5 µM; note: nearly all actives have a fitted effect of over 60% in size;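 note: potency is for cytotoxicity meaning loss of cell viability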
# In short: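 In 1536-well format, 500 cells/well received pinned compound titrations and were incubated 72 h, 5% CO2. Viability was read by CellTiter-Glo; cytotoxic if AC50 < 10 uM and efficacy >50%.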
# [2] = P-glycoprotein substrates identified in KB-8-5-11 adenocarcinoma cell line, qHTS therapeutic library screen (AID 1346987); conditions: KB-8-5-11 (P-gp overexpressing) viability, CellTiter-Glo, 72 h; series mostly up to 44.5 µM; note: nearly all actives have a fitted effect of over 65% in size
# In short: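 Luminescence from CellTiter-Glo, read 5 min after addition, quantified survival of KB-8-5-11 (P-gp-overexpressing) cells exposed to compounds for 72 h. AC50 was derived from concentration-response curves.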
# Potency is the fitted concentration of half-maximal effect.
smiles,measurement,setting,value
CC1(C)CC[C@]2(C(=O)O)CC[C@]3(C)C(=CCC4[C@@]5(C)CC[C@H](O[C@@H]6O[C@H](C(=O)O)[C@@H](O[C@@H]7OC[C@@H](O)[C@H](O)[C@H]7O)[C@H](O)[C@H]6O)C(C)(C)C5CC[C@]43C)C2C1O (stereo partly drawn),Potency,[1],inactive
same,Potency,[2],inactive
COC(=O)CCc1cc2ccoc2c(OC)c1O[C@@H]1O[C@H](CO)[C@@H](O)[C@H](O)[C@H]1O,Potency,[1],inactive
same,Potency,[2],inactive
O=C(O)[C@@H]1C[C@H]2C[C@@H](CCc3nn[nH]n3)CC[C@H]2CN1,Potency,[1],inactive
same,Potency,[2],inactive
O=C(O)Cc1cn(C2OCC(O)C(O)C2O[C@@H]2O[C@H](CO)[C@@H](O)[C@H](O)[C@H]2O)c2ccccc12 (stereo partly drawn),Potency,[1],inactive
same,Potency,[2],inactive
CC(C)(O)c1ccc2c(c1)C(O)C[C@H]1[C@](C)(C(=O)O)CCC[C@]21C (stereo partly drawn),Potency,[1],inactive
same,Potency,[2],inactive
CC[C@@H](O)C[C@@H]1C(C)=C[C@@H]2CCCC[C@@H]2[C@@]1(C)C(=O)O,Potency,[1],inactive
same,Potency,[2],inactive
Cc1noc(=O)c2ccc(NC(=O)C(O)(CC(C)(C)c3cccc4c3OCC4)C(F)(F)F)cc12 (stereo not drawn),Potency,[1],inactive
same,Potency,[2],inactive
CC(=O)O[C@H]1[C@H](O[C@H]2[C@@H]3C=CO[C@@H](O[C@@H]4O[C@H](CO)[C@@H](O)[C@H](O)[C@H]4O)[C@@H]3[C@@]3(CO)O[C@@H]23)O[C@@H](C)[C@H](OC(=O)/C=C/c2ccccc2)[C@H]1OC(=O)/C=C/c1ccccc1,outcome,[1],inactive [at 9.29 µM]
same,outcome,[2],inactive [at 9.29 µM]
CC(C)=CCC[C@](C)(O)[C@H]1CC[C@]2(C)[C@@H]1[C@H](O)CC1[C@@]3(C)CC[C@H](O)C(C)(C)C3[C@@H](O[C@@H]3O[C@H](CO)[C@@H](O)[C@H](O)[C@H]3O[C@@H]3OC[C@@H](O)[C@H](O)[C@H]3O)C[C@]12C (stereo partly drawn),Potency,[1],inactive
same,Potency,[2],inactive
CC1CCC23COC(=O)C2=CC(O)CC3C1(C)CCC1=CC(O)OC1=O (stereo not drawn),Potency,[1],inactive
same,Potency,[2],inactive
CC(=O)c1ccc2c(c1)C(O)C(C(C)(C)O)O2 (stereo not drawn),Potency,[1],inactive
same,Potency,[2],inactive
CC1=C(/C=C/C(C)=C\C=C\C(C)=C/C(=O)O)C(C)(C)CCC1,Potency,[1],inactive
same,Potency,[2],inactive
COc1c2c(c(C)c3c1C(=O)OC3)OC1(C)CC(O)C34OC(OC)(OC3(C)C)C(O)CC4(C)C1C2 (stereo not drawn),Potency,[1],inactive
same,Potency,[2],inactive
Cc1c(CN2CCN(C(=O)C(C)O)CC2)sc2c(N3CCOCC3)nc(-c3cnc(N)nc3)nc12 (stereo not drawn),Potency,[1],259 nM (active)
same,Potency,[2],820 nM (active)
COC(=O)C(C)C1CCC2(C)C(=O)C=CC(C)(O)C2C1O (stereo not drawn),Potency,[1],inactive
same,Potency,[2],inactive
CCC[C@@H]1O[C@@H]2C[C@H]3[C@@H]4CCC5=CC(=O)C=C[C@]5(C)[C@H]4[C@@H](O)C[C@]3(C)[C@]2(C(=O)CO)O1,Potency,[1],inactive
same,Potency,[2],inactive
COc1cc2c(cc1O)[C@H](c1ccc(O[C@@H]3O[C@H](CO)[C@@H](O)[C@H](O)[C@H]3O)c(OC)c1)[C@@H](CO)[C@](O)(CO)C2,Potency,[1],inactive
same,Potency,[2],inactive
CC(NC(=O)C(O)C(C)C)C(=O)NC1C(=O)N(C)CCc2ccccc21 (stereo not drawn),Potency,[1],inactive
same,Potency,[2],inactive
CC(=O)/C=C/[C@H]1[C@](C)(O)[C@@H](O)[C@H](OC(C)=O)C2C(C)(C)CCC[C@@]21C (stereo partly drawn),Potency,[1],inactive
same,Potency,[2],inactive
C[C@H](Nc1ncnc2nc[nH]c12)c1cc2ccc(F)cc2nc1-c1ccccn1,Potency,[1],inactive
same,Potency,[2],inactive
COc1ccc(CN2C(=O)C(=O)c3cc(S(=O)(=O)N4CCC[C@H]4COc4cccnc4)ccc32)cc1,Potency,[1],inactive
same,Potency,[2],inactive
CCNC(=O)Nc1ccc(-c2nc3c(c(N4CCOC[C@@H]4C)n2)CCN(c2ncccn2)C3)cc1,Potency,[1],58 nM (active)
same,Potency,[2],259 nM (active)
CC(=O)O[C@H]1[C@@H](O)[C@H](O[C@H]2[C@@H]3C=CO[C@@H](O[C@H]4O[C@@H](CO)[C@H](O)[C@@H](O)[C@@H]4O)[C@@H]3[C@@]3(CO)O[C@@H]23)O[C@@H](C)[C@@H]1OC(=O)/C=C/c1ccccc1,Potency,[1],inactive
same,Potency,[2],inactive
C[C@@H]1O[C@@H](O[C@H]2[C@H](O[C@H]3CC[C@@]4(C)C(CC[C@]5(C)C4CC=C4[C@@H]6CC(C)(C)CC[C@]6(C(=O)O[C@@H]6OC[C@H](O)[C@H](O)[C@H]6O[C@@H]6O[C@@H](C)[C@H](O[C@@H]7O[C@H](CO)[C@@H](O)[C@H](O)[C@H]7O)[C@H](O)[C@H]6O)[C@H](O)C[C@]45C)C3(C)C)O[C@H](CO)[C@@H](O[C@@H]3OC[C@@H](O)[C@H](O)[C@H]3O)[C@@H]2O)[C@H](O)[C@H](O)[C@H]1O (stereo partly drawn),outcome,[1],inactive [at 9.29 µM]
same,outcome,[2],inactive [at 9.29 µM]
CCN1CCN(Cc2ccc(NC(=O)c3ccc(C)c(NC(=O)c4cncc(-c5cccs5)c4)c3)cc2C(F)(F)F)CC1,Potency,[1],2060 nM (active)
same,Potency,[2],7310 nM (active)
CCc1c(-c2ccccc2)c(-c2ccccc2)nn1-c1ccccc1-c1cccc(OCC(=O)O)c1,Potency,[1],inactive
same,Potency,[2],inactive
C=CC(C)(C)C12C=C(OC)C(=O)N3C(C(C)C)C(=O)NC31N(OC)c1ccccc12 (stereo not drawn),Potency,[1],inactive
same,Potency,[2],inactive
COc1c(C)c(OCC(O)C(C)(C)O)cc2c1COC2=O (stereo not drawn),Potency,[1],inactive
same,Potency,[2],inactive
COc1cc(O)cc(/C=C/c2ccc(O[C@@H]3O[C@H](CO)[C@@H](O)[C@H](O)[C@H]3O)cc2)c1,Potency,[1],inactive
same,Potency,[2],inactive
CC(C)(O)/C=C/CC(C)(O)C1C(O)CC2(C)C3CCC4C(C)(C)C(=O)CCC4(C)C3CCC12C (stereo not drawn),Potency,[1],inactive
same,Potency,[2],inactive
CC1(C)CCCC2(C)C1C(O)C=C(CO)C2(O)CO (stereo not drawn),Potency,[1],inactive
same,Potency,[2],inactive
CC1OC(O[C@H]2CC[C@@]3(C)C(CC[C@]4(C)C3CC=C3C5CC(C)(C)CC[C@]5(C(=O)OC5OC(CO)C(OC6OC(COC7OCC(O)C(O)C7O)C(O)C(O)C6O)C(O)C5O)CC[C@]34C)C2(C)C)C(O)C(O)C1OC1OCC(OC2OCC(O)C(O)C2O)C(O)C1O (stereo partly drawn),outcome,[1],inactive [at 9.29 µM]
same,outcome,[2],inactive [at 9.29 µM]
C[C@H](NC(c1cccc2[nH]c(=O)c(=O)[nH]c12)P(=O)(O)O)c1ccc(Br)cc1 (stereo partly drawn),Potency,[1],inactive
same,Potency,[2],inactive
CC(O)(CC(=O)O)CC(=O)OCc1ccc(O[C@@H]2O[C@H](CO)[C@@H](O)[C@H](O)[C@H]2O)cc1 (stereo partly drawn),Potency,[1],inactive
same,Potency,[2],inactive
OC[C@H]1O[C@@H](OCCc2ccccc2)[C@H](O[C@@H]2OC[C@](O)(CO)[C@H]2O)[C@@H](O)[C@@H]1O,Potency,[1],inactive
same,Potency,[2],inactive
C[C@@H]1C[C@H]2O[C@@H]2/C=C\C=C\C(=O)Cc2c(Cl)c(O)cc(O)c2C(=O)O1,Potency,[1],2860 nM (active)
same,Potency,[2],438 nM (active) and 5.7 µM (active)
C=C1C(=O)O[C@@H]2C[C@H](C)[C@@]3(O)C=C(C(C)=O)[C@]4(CC3C[C@H]12)C(=O)O[C@H]1C[C@@H](C)C(CCC(C)=O)=CC[C@H]14 (stereo partly drawn),Potency,[1],inactive
same,Potency,[2],inactive
CC1(C)CC[C@]2(C(=O)O[C@@H]3O[C@H](CO)[C@@H](O)[C@H](O)[C@H]3O)CC[C@]3(C)C(=CCC4[C@@]5(C)C[C@@H](O)[C@H](O)[C@@](C)(CO)C5CC[C@]43C)C2[C@@H]1O (stereo partly drawn),Potency,[1],inactive
same,Potency,[2],inactive
C=C(C(=O)O)C1CC2=C(C)CCCC2(C)C[C@@H]1O (stereo partly drawn),Potency,[1],inactive
same,Potency,[2],inactive
C[C@@H](O)[C@H](NC(=O)c1ccc(C#Cc2ccc(CN3CCOCC3)cc2)cc1)C(=O)NO,Potency,[1],inactive
same,Potency,[2],inactive
COC1=CC(=O)CC(C)C12Oc1cc(OC)cc(O)c1C2=O (stereo not drawn),Potency,[1],inactive
same,Potency,[2],inactive
CC(=O)N[C@H]1[C@H](O[C@H]2CC[C@@]3(C)C(CC[C@]4(C)C3CC=C3[C@@H]5CC(C)(C)CC[C@]5(C(=O)OC5OCC(O)C(O)C5O)CC[C@]34C)C2(C)C)O[C@H](COC2OC(C)C(O)C(OC3OC(C)C(O)C(O)C3O)C2O)[C@@H](O)[C@@H]1O (stereo partly drawn),outcome,[1],inactive [at 9.29 µM]
same,"activity change, negative = cytotoxicity",[2],4.96% [at 9.29 µM]
COc1c2c(c(C)c3c1C(=O)OC3)O[C@@]1(C)CCC3(C(C)(C)O)OC(=O)CC[C@]3(C)[C@H]1C2 (stereo partly drawn),Potency,[1],inactive
same,Potency,[2],inactive
CC(C)=C/C=C\[C@H](C)[C@H]1CC[C@]2(C)C[C@@H]3C(C)=CC(=O)C3/C(CO)=C\C[C@@H]12 (stereo partly drawn),Potency,[1],inactive
same,Potency,[2],inactive
CCOc1ccc(NC(=S)N2CCC(C(O)(c3ccccc3)c3ccccc3)CC2)cc1,Potency,[1],inactive
same,Potency,[2],inactive
C[C@H](N)C(=O)N[C@@H](Cc1ccc(O)cc1)C(=O)N1CCC[C@H]1C(=O)NCC(=O)N[C@@H](CCCCN)C(=O)N[C@@H](Cc1ccccc1)C(N)=O,outcome,[1],inactive [at 9.29 µM]
same,outcome,[2],inactive [at 9.29 µM]
Nc1nc2c(ncn2[C@@H]2O[C@@H]3COP(=O)(O)O[C@H]3[C@H]2O)c(=O)[nH]1,Potency,[1],inactive
same,Potency,[2],inactive
CC1(C)CC[C@]2(C(=O)O)CC[C@]3(C)C(=CCC4[C@@]5(C)C[C@@H](O)[C@H](O)C(C)(C)C5CC[C@]43C)C2C1 (stereo partly drawn),Potency,[1],inactive
same,Potency,[2],inactive
CC1(C)CC[C@]2(C(=O)O[C@@H]3O[C@H](CO)[C@@H](O)[C@H](O)[C@H]3O)CC[C@]3(C)C(=CCC4[C@@]5(C)C[C@@H](O)[C@H](O)C(C)(C)C5[C@H](O)C[C@]43C)[C@@H]2[C@@H]1O (stereo partly drawn),Potency,[1],inactive
same,Potency,[2],inactive
CC1=C2C[C@H]3O[C@@]3(C)CCC3O[C@@]3(C)C[C@@]2(O)OC1=O (stereo partly drawn),Potency,[1],inactive
same,Potency,[2],inactive
C=C[C@@]12COC(=O)C(=C)C1[C@@H](O)[C@H](C(=C)C(=O)OC)[C@@H](OC(=O)C(=C)CO)C2 (stereo partly drawn),Potency,[1],inactive
same,Potency,[2],inactive
O=C1OCc2cc3cccc(O[C@@H]4O[C@H](CO)[C@@H](O)[C@H](O)[C@H]4O)c3c(O)c21,Potency,[1],inactive
same,Potency,[2],inactive
CC12CCC3c4ccc(O)cc4CCC3C1CC(OC1OC(C(=O)O)C(O)C(O)C1O)C2O (stereo not drawn),Potency,[1],inactive
same,Potency,[2],inactive
C=C(C)C1CCC2(C(=O)O[C@@H]3O[C@H](CO[C@@H]4O[C@H](CO)[C@@H](O)[C@H](O)[C@H]4O)[C@@H](O)[C@H](O[C@@H]4O[C@@H](C)[C@H](O)[C@@H](O)[C@H]4O)[C@H]3O)CCC3(C(=O)O)C(CCC4C5(C)CCC(O)C(C)(C)C5CCC43C)C12 (stereo partly drawn),outcome,[1],inactive [at 9.29 µM]
same,outcome,[2],inactive [at 9.29 µM]
